The whole screen tested about 350,000 compounds, of which about 9,900 (2.8%) were called active. Not shown: some 15% with an inconclusive outcome. This is one part of a sample in which actives are shown more often than they occur. The call rests on the fitted dose curve; in most records, active means well fitted activation curve with a large enough effect; inconclusive means small, poorly fitted or top-dose-only effect; inactive means no such curve, though single readings can be large or run the other way.
Test: A quantitative high throughput screen for small molecules that induce DNA re-replication in MCF 10a normal breast cells. Further: nearly all actives have a fitted effect of over 50% in size. On activity, positive = re-replication: % of control where 0% means no effect.
Conditions: MCF 10A DNA re-replication, Hoechst nuclear intensity, 48 h; series mostly up to 46.1 µM; activity, positive = re-replication: at the top concentration
Potency means the concentration at half of the fitted maximal effect.

SMILES | Potency | activity, positive = re-replication
O=S(=O)(Nc1ncnc2sccc12)c1cccc(F)c1 |  | 7.7% (inactive)
O=C1C=C(NS(=O)(=O)c2ccccc2)C(=O)c2ccccc21 |  | 7.8% (inactive)
O=S(=O)(c1ccccc1)N(CC(O)CN1CCCCC1)c1ccccc1 (stereo not given) |  | 4.96% (inactive)
COc1ccc(S(=O)(=O)N2CCOCC2)cc1NC(=O)CSc1nnc(NC2CC2)s1 |  | 0.0251% (inactive)
Cn1c(=O)c2c(nc(SCC(=O)Nc3ccccc3N3CCCCC3)n2C)n(C)c1=O |  | 2.92% (inactive)
CCOc1ccc(CCNC(=O)COC(=O)C2CCN(S(=O)(=O)c3ccccc3)CC2)cc1OCC |  | -3.91% (inactive)
COc1ccc(S(=O)(=O)N2CCOCC2)cc1NC(=O)CC1CC2CCC1C2 (stereo not given) |  | -6.11% (inactive)
CN=C(Nc1cccc(S(=O)(=O)N2CCOCC2)c1)c1ccccc1 |  | -0.997% (inactive)
O=C1OCC2=C1C(c1ccc(Cl)cc1)c1cc3c(cc1O2)OCO3 (stereo not given) |  | 29.5% (inactive)
O=C(c1cn(-c2ccccc2)nc1-c1cc2ccccc2oc1=O)N1CCOCC1 |  | -18.8% (inactive)
FC(F)(F)c1ccc(-c2cccc3c2C2CC3CCN2Cc2ccccc2)cc1 (stereo not given) |  | 2.26% (inactive)
Cc1ccc(-c2nn(-c3ccccc3)cc2/C=C2\SC(=S)N(CCCCCC(=O)O)C2=O)o1 | 18.4 µM (active) | 
CCCCNC1(C#N)CCN(Cc2ccccc2)CC1 |  | -3.09% (inactive)
Cc1ccc(S(=O)(=O)N2CCN(c3ncnc4ccccc34)CC2)cc1 |  | 5.96% (inactive)
C=CC[C@@H](CC(=O)N[C@H](CO)Cc1ccccc1)C(=O)N[C@H](C)COC(=O)[C@@H](CC=C)Cc1ccc(F)cc1 |  | 17.3% (inactive)
CC(OC(=O)c1ccc([N+](=O)[O-])cc1)C(=O)NCC1CCCCC1 (stereo not given) |  | -0.0529% (inactive)
CC(=O)C[C@H](O)CC(=O)[C@@H]1OC(=O)[C@@H](C)C/C=C\Cc2ccccc21 |  | 0.449% (inactive)
Cc1cc2c(cc1C)NC1(C[C@H]3CCC(=O)N4CC[C@@H](C1)[C@@H]34)C(=NC(C)(C)CC(C)(C)C)N2 (stereo not given in full) |  | -13.3% (inactive)
C[C@H]1COC(=O)[C@H](CC(=O)OC(C)(C)C)C/C=C\C[C@@H](CC(=O)N[C@H](CO)Cc2ccccc2)C(=O)N1 |  | -2.57% (inactive)
NC(CSC1(c2ccccc2)c2ccccc2-c2ccccc21)C(=O)O (stereo not given) |  | 1.81% (inactive)
CCS(=O)(=O)C1=NSC2=NC(=O)/C(=C\c3cc(C)n(-c4cccc(OC)c4)c3C)C(=N)N21 | 5.8 µM (active) | 
Cc1ccc(F)cc1NC(=O)CSCc1c(C)noc1C |  | 9.05% (inactive)
Cc1ccc(-c2n[nH]c(=S)n2/N=C/c2cc3c(cc2[N+](=O)[O-])OCO3)cc1 |  | 12.5% (inactive)
CCCCCCSc1ccc([C@@H]2[C@H]3C(=O)N(CC)C(=O)[C@H]3[C@]3(C(=O)OC)CCCCN23)cc1 |  | -61.3% (inactive)

SMILES | Potency | activity, positive = re-replication
COc1ccc(-c2n[nH]c(C)c2-c2ccccc2OC)c(O)c1 |  | 8.35% (inactive)
Cc1ccc(CSc2nc(-c3ccccc3)c(C#N)c(=O)[nH]2)cc1 |  | 63.4% (inactive)
CCCCCCCCCCOC(=O)Cn1c(COc2ccc(C)cc2)[n+](C)c2ccccc21 | 23.1 µM (active) | 
COc1ccc(C2=NOC(C(=O)NCc3ccco3)C2)cc1OC (stereo not given) | 4.61 µM (active) | 
COC(=O)c1sc(NC(=O)COC(=O)C2CCC2)c(C(=O)OC)c1C |  | 1.46% (inactive)
O=C(Nc1ccc(S(=O)(=O)N2CCOCC2)cc1)C1CCN(S(=O)(=O)c2ccc(Cl)cc2)CC1 |  | -0.304% (inactive)
CCOc1ccccc1Nc1nnc(SCc2ccc(C(=O)OC)o2)s1 | 18.4 µM (active) | 
O=C(Nc1nnc(CCc2ccccc2)s1)C1CCCO1 (stereo not given) |  | -6.69% (inactive)
Cc1cc(NCc2ccco2)n2c(nc3ccccc32)c1C#N | 16.4 µM (active) | 
Cc1nn(Cc2ccccc2)c2c1C(c1ccccc1)C(C#N)=C(N)O2 (stereo not given) |  | -2.92% (inactive)
Cc1ccc(S(=O)(=O)NC2CCCCCC2)cc1 |  | 9.3% (inactive)
CCCCNCCS(=O)(=O)NCc1ccccc1 |  | 6.56% (inactive)
NC(=O)Nc1ccc(C(=O)OCC(=O)NC2CCCc3ccccc32)cc1 (stereo not given) |  | 3.28% (inactive)
CCN(CC)c1ccc(NC(=O)c2ccc(Cl)nc2)cc1 | 5.8 µM (active) | 
CC1=CC(C)(C)Nc2ccc(OC(=O)CN3C(=O)C4CCCCC4C3=O)cc21 (stereo not given) | 7.31 µM (active) | 
COc1ccc(CNC(=O)C[C@H]2C[C@H](C(=O)N3CCOCC3)[C@@]3(C)c4[nH]c5cc(CCC(=O)N(C)C)ccc5c4CCN3C2=O)cc1OC |  | -2.67% (inactive)
CCOC(=O)C1=C(CC)Nc2ccccc2N=C1N |  | -1.41% (inactive)
CC(=O)c1c(OCC(=O)N(C)C2CCCCC2)ccc2c(C)cc(=O)oc12 |  | -5.05% (inactive)
COc1cc(C(=O)Nc2oc(-c3ccccc3)c(-c3ccccc3)c2C#N)cc(OC)c1OC |  | 12.2% (inactive)
O=C(OCC(=O)N1CCCCC1)c1ccc(OC(F)(F)F)cc1 |  | 1.12% (inactive)
O=C(NCCN1CCOCC1)/C(=C/c1ccc(F)cc1)NC(=O)c1ccccc1 |  | -3.22% (inactive)
O=C(NCCCN1CCOCC1)c1ccc2c(c1)N(Cc1cccc(F)c1)C(=O)c1ccccc1S2 |  | -2.53% (inactive)
O=C(N/N=C/c1ccc([N+](=O)[O-])o1)c1cccc(S(=O)(=O)N2CCOCC2)c1 |  | -0.655% (inactive)
NC(=O)C1CCN(C(=O)c2ccc(F)c(S(=O)(=O)N3CCOCC3)c2)CC1 |  | -3.07% (inactive)

SMILES | Potency | activity, positive = re-replication
O=S(=O)([N-]c1nc2ccccc2nc1-[n+]1ccc(Cc2ccccc2)cc1)c1ccc(Br)s1 | 9.2 µM (active) | 
COc1ccc(Cl)cc1NC(=O)CCN1CCOCC1 |  | -2.83% (inactive)
COCC(=O)Nc1ccc(Br)cc1 |  | -6.21% (inactive)
CCn1nnc2cc(C(=O)Nc3ccc(C(=O)OC(C)C)cc3)ccc21 |  | 12.4% (inactive)
CCOC(=O)N/N=C/c1cn(Cc2ccccc2Cl)c2ccccc12 |  | 3.11% (inactive)
O=C(CN1C(=O)c2cccc3cccc1c23)Nc1ccccc1 | 20.6 µM (active) | 
CCC(=O)Nc1sc(C(=O)N2CCCCC2)c(C)c1C#N |  | -0.218% (inactive)
O=C(O)c1cccc(S(=O)(=O)N2CC=C(c3ccccc3)CC2)c1 |  | 8.48% (inactive)
O=C(CSc1nc2ccccc2c(=O)n1-c1ccccc1F)N1CCOCC1 |  | -2.83% (inactive)
CCOC(=O)c1c(NC(=O)c2ccc(S(=O)(=O)N(C)CC3CCCO3)cc2)sc2c1CC(C)(C)NC2(C)C (stereo not given) |  | -0.748% (inactive)
O=C(NCCN1CCOCC1)c1cc(-c2cccs2)nc2ccccc12 |  | 6.61% (inactive)
O=C(/C=C/c1ccccc1[N+](=O)[O-])NCC1CCCO1 (stereo not given) |  | -7.26% (inactive)
O=C(Nc1ccccc1)c1nnsc1S(=O)(=O)c1ccc(Cl)cc1 | 13 µM (active) | 
O=C(NCCc1ccco1)c1ccc(OCc2cn3ccccc3n2)cc1 |  | 3.69% (inactive)
COc1ccc(CNc2c(CO)cnc3c2cnn3C)cc1 | 14.6 µM (active) | 
COc1ccc(NS(=O)(=O)c2cc(NC(=O)c3ccc(S(=O)(=O)N(C)C)cc3)ccc2N2CCOCC2)cc1 |  | 1.21% (inactive)
CC(=O)Nc1ccc(C(=O)/C=C/c2ccc[nH]2)cc1 |  | 14.4% (inactive)
c1ccc(CCc2ccccn2)cc1 |  | 3.05% (inactive)
CC(C)(C)OC(=O)N(Cc1ccccc1)Cc1ccc(OCc2cccc(NC(=O)c3ccccc3)c2)cc1 |  | 14.3% (inactive)
Cc1nc2ccc(NC(=O)c3cccc(S(=O)(=O)N4CCOCC4)c3)cc2s1 |  | 9.34% (inactive)
Cc1ccc(S(=O)(=O)Oc2ccc(/C=N/NC(=O)c3ccncc3)cc2)cc1 |  | 11% (inactive)
Cc1ccccc1-c1cc(C(=O)NCc2cccs2)n(CC2CC(c3cccnc3)=NO2)n1 (stereo not given) |  | -25.3% (inactive)
Cc1[nH][nH]c(=O)c1N=Nc1ccccc1 |  | 1.74% (inactive)
C[C@@H](NC(=O)OC(C)(C)C)c1nnc(S(=O)(=O)Cc2ccccc2)o1 | 18.4 µM (active) | 

SMILES | Potency | activity, positive = re-replication
COc1ccc(S(=O)(=O)N(C)C[C@H]2Oc3ccc(NS(=O)(=O)c4cccs4)cc3CC(=O)N([C@H](C)CO)C[C@H]2C)cc1 |  | 6.63% (inactive)
CC1CCCN(CC(O)COc2ccc3c(c2)OCO3)C1 (stereo not given) |  | 12.3% (inactive)
Cc1cccc(NC(=O)c2sc3nc4c(c(-c5ccco5)c3c2N)CCC4)c1 | 13 µM (active) | 
COc1ccc(OC(C)C(=O)NCCc2nc3ccccc3[nH]2)cc1 (stereo not given) |  | -0.913% (inactive)
COc1ccc2cc(S(=O)(=O)Nc3ccccn3)ccc2c1 |  | -0.735% (inactive)
Nc1ccc2[nH]c(=S)sc2c1 |  | -3.92% (inactive)
COc1ccc(Cn2cc(CN3CCS(=O)(=O)N(Cc4ccc(-c5cccc(Cl)c5)cc4)C(C)C3=O)nn2)cc1 (stereo not given) |  | 10.9% (inactive)
S=c1[nH]nc(-c2cccnc2)n1/N=C/C(Cl)=C\c1ccccc1 | 13 µM (active) | 
COc1ccc(CCNC(=O)COC(=O)c2cc(=O)c3ccccc3o2)cc1 |  | -1.05% (inactive)
COC(=O)c1ccccc1NC(=O)CSc1nc2c(c(=O)[nH]1)CCC2 |  | -2.45% (inactive)
O=C(NCCc1ccccc1)c1c[nH]c2ccc(F)cc2c1=O |  | -1.92% (inactive)
O=C(Nc1ccc(Cl)c(Cl)c1)N1CC=C(c2ccccc2)CC1 | 14.6 µM (active) | 
C=CCn1c(=O)n(C)c2c(=O)n(C)c(=O)n(C)c21 |  | -42.5% (inactive)
CC(C)(CNC(=O)c1ccc(Cl)c(S(=O)(=O)N2CCc3ccccc3C2)c1)N1CCOCC1 | 5.8 µM (active) | 
CCCc1cc(=O)[nH]c(SCC(=O)Nc2ccc(C(=O)Nc3ccccc3OC)cc2)n1 |  | 0.255% (inactive)
CC(=O)NCC(=O)NC1CCCc2c1cnn2-c1ccccc1F (stereo not given) |  | -1.44% (inactive)
Cc1nn(Cc2ccccc2)c(C)c1C(=O)N1CCN(CC(=O)Nc2ccccc2Cl)CC1 |  | 7.72% (inactive)
CCCC(=O)n1nc(-c2ccccc2)nc1N |  | -0.296% (inactive)
CC(C)(C)S(=O)(=O)N1Cc2cc(CO)cc(CCO)c2[C@H]1CCO |  | -6.05% (inactive)
CSc1nnc(NC(=O)c2nc(S(=O)(=O)Cc3ccc(C)cc3)ncc2Cl)s1 | 1.16 µM (active) | 
N#Cc1c(-c2ccccc2)c(-c2ccccc2)n[nH]c1=O | 2.59 µM (active) | 
CN(C)c1ccc(/C=N/N(Cc2ccccc2)c2ccccc2)cc1 |  | 14.1% (inactive)
CCN(CC)S(=O)(=O)c1ccc(N2CCOCC2)c(NC(=O)C(C)Oc2ccc(F)cc2)c1 (stereo not given) |  | 0.635% (inactive)

Reference: PubChem BioAssay AID624296 (National Center for Advancing Translational Sciences (NCATS), 2012)
